Results as given in the supplement of paper PMC10849652.
About 8,800 targets were measured; listed, in parts, are those with a hit and a random draw of the rest. About 0.5% of all pairs of compound and target were hits.

Legend:
Test in all cases: log2 fold change, soluble protein after heating vs DMSO (PISA); higher = thermal stabilisation; K562 lysate, 10 uM; active = over 0.2 and 3.5 SD of the protein, either way, in both replicates (recomputed)
alvocidib = compound: CN1CC[C@H](c2c(O)cc(O)c3c(=O)cc(-c4ccccc4Cl)oc23)[C@H](O)C1 [alvocidib]
In short: (§1)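 Thermal stability, expressed as log-two fold change relative to solvent controls, is given from duplicates. Crude K562 extract in PBS pH 7.4 with 1 mM MgCl2, at 1 mg/mL protein, was treated with 10 μM compound for 30 min and heated in aliquots for 3 min across 48°C-58°C. After pooling, adjustment to 0.5% NP-40 at 4°C and centrifugation at 21,000xg for 90 min, supernatant protein was measured by TMTpro 16plex LC-MS/MS with channel sums equalised.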

Tubastatin A = compound: CN1CCc2c(c3ccccc3n2Cc2ccc(C(=O)NO)cc2)C1 [Tubastatin A]
In short: as §1

[1] = compound: CNC(=O)C1=CC=CC=C1NC2=NC(=NC=C2Cl)NC3=C(C=C(C=C3)N4CCOCC4)OC
In short: as §1

defactinib = compound: CNC(=O)c1ccc(Nc2ncc(C(F)(F)F)c(NCc3nccnc3N(C)S(C)(=O)=O)n2)cc1 [defactinib]
In short: as §1

[2] = compound: CNc1nc(-c2ccc3c(N)n[nH]c3c2)cc(N2C[C@@H](C(=O)NC3CCCCC3)CC[C@H]2C)n1
In short: as §1

encorafenib = compound: COC(=O)N[C@@H](C)CNc1nccc(-c2cn(C(C)C)nc2-c2cc(Cl)cc(NS(C)(=O)=O)c2F)n1 [encorafenib]
In short: as §1

[3] = compound: COC(=O)[C@H](CCSC)NC(=O)C1=C(C=C(C=C1)NC[C@H](CS)N)C2=CC=CC=C2
In short: as §1

alisertib = compound: COc1cc(Nc2ncc3c(n2)-c2ccc(Cl)cc2C(c2c(F)cccc2OC)=NC3)ccc1C(=O)O [alisertib]
In short: as §1

[4] = compound: COc1cc2nc(-c3cc(F)ccc3O)nc(N[C@@H]3CNC[C@H]3C(C)(C)O)c2cc1OC
In short: as §1

gefitinib = compound: COc1cc2ncnc(Nc3ccc(F)c(Cl)c3)c2cc1OCCCN1CCOCC1 [gefitinib]
In short: as §1

Measured: log2 fold change

TEX30 (UniProt Q5JUR7)
Chain of UniProt Q5JUR7 (Q5JUR7 whole entry, looked up): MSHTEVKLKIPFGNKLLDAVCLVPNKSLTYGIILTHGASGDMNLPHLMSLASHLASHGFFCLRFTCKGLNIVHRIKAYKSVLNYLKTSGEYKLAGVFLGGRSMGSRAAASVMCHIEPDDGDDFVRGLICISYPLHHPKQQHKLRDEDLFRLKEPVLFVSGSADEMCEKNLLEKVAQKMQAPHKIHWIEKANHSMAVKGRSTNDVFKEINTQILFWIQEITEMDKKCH
inactive: alvocidib -0.021 | Tubastatin A -0.066 | [1] 0.066 | defactinib -0.097 | [2] 0.07 | encorafenib 0.047 | [3] 0.007 | alisertib 0.101 | [4] 0.041 | gefitinib 0.058

TMEM199 (UniProt Q8N511)
Chain of UniProt Q8N511 (Q8N511 whole entry, looked up): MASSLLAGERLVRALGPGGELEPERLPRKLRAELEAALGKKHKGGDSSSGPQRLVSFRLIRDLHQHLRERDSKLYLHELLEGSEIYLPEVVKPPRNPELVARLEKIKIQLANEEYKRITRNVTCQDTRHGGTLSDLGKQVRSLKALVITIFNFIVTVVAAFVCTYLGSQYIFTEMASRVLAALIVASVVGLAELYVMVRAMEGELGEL
inactive: alvocidib -0.032 | Tubastatin A 0.097 | [1] -0.035 | defactinib -0.023 | [2] -0.001 | encorafenib -0.011 | [3] -0.093 | alisertib 0 | [4] -0.007 | gefitinib 0.001

UBXN2B (UniProt Q14CS0)
Chain of UniProt Q14CS0 (Q14CS0 whole entry, looked up): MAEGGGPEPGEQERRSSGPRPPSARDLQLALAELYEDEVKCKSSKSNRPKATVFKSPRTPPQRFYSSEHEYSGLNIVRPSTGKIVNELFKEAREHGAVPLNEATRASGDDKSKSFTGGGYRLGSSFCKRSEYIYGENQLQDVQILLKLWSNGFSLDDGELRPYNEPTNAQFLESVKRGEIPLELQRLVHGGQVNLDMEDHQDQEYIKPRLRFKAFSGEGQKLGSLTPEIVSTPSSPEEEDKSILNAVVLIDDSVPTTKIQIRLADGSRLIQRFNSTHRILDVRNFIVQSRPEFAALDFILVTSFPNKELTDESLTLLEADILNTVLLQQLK
inactive: alvocidib -0.123 | Tubastatin A -0.001 | [1] -0.046 | defactinib 0.07 | [2] -0.018 | encorafenib -0.037 | [3] 0.069 | alisertib 0.174 | [4] -0.114 | gefitinib 0.008

TFPI (UniProt P10646)
inactive: alvocidib 0.245 | Tubastatin A -0.012 | [1] 0.036 | defactinib 0.056 | encorafenib 0.072 | [3] -0.017 | alisertib -0.003 | [4] -0.128 | gefitinib 0.061

TK1 (UniProt K7ERV3)
inactive: alvocidib -0.028 | Tubastatin A 0.118 | [1] -0.002 | defactinib -0.024 | [2] 0.121 | encorafenib -0.199 | [3] 0.006 | alisertib -0.283 | gefitinib 0.214

TRADD (UniProt Q15628)
Chain of UniProt Q15628 (Q15628 whole entry, looked up): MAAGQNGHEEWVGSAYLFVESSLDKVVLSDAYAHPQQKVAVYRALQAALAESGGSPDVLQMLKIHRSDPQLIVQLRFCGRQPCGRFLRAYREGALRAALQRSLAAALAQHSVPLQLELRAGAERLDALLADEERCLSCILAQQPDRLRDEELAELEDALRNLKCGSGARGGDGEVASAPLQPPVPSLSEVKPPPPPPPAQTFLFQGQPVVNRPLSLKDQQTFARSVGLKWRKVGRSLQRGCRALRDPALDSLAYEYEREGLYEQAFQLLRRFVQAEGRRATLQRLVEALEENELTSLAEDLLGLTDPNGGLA
inactive: alvocidib -0.029 | Tubastatin A -0.066 | [1] 0.021 | defactinib -0.092 | [2] 0.021 | encorafenib -0.012 | [3] -0.241 | alisertib 0.009 | [4] 0.004 | gefitinib -0.03

TMEM161B (UniProt Q8NDZ6)
inactive: alvocidib -0.03 | Tubastatin A 0.035 | [1] -0.022 | defactinib 0.067 | encorafenib 0.047 | [3] 0 | alisertib -0.222 | [4] 0.033 | gefitinib -0.008

TESC (UniProt Q96BS2)
Chain of UniProt Q96BS2 (Q96BS2 whole entry, looked up): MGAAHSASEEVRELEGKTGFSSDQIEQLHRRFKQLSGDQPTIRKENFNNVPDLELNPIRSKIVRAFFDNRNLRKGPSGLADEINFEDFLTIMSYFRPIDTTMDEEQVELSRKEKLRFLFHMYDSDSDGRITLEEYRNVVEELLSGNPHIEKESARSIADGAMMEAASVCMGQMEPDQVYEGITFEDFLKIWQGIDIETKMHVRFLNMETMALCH
inactive: alvocidib -0.037 | Tubastatin A 0.022 | [1] -0.008 | defactinib -0.007 | [2] -0.034 | encorafenib 0.033 | [3] -0.037 | alisertib -0.053 | [4] -0.058 | gefitinib 0.091

UBAP2L isoform 5 (UniProt Q14157)
Chain of UniProt Q14157 (Q14157 whole entry, looked up): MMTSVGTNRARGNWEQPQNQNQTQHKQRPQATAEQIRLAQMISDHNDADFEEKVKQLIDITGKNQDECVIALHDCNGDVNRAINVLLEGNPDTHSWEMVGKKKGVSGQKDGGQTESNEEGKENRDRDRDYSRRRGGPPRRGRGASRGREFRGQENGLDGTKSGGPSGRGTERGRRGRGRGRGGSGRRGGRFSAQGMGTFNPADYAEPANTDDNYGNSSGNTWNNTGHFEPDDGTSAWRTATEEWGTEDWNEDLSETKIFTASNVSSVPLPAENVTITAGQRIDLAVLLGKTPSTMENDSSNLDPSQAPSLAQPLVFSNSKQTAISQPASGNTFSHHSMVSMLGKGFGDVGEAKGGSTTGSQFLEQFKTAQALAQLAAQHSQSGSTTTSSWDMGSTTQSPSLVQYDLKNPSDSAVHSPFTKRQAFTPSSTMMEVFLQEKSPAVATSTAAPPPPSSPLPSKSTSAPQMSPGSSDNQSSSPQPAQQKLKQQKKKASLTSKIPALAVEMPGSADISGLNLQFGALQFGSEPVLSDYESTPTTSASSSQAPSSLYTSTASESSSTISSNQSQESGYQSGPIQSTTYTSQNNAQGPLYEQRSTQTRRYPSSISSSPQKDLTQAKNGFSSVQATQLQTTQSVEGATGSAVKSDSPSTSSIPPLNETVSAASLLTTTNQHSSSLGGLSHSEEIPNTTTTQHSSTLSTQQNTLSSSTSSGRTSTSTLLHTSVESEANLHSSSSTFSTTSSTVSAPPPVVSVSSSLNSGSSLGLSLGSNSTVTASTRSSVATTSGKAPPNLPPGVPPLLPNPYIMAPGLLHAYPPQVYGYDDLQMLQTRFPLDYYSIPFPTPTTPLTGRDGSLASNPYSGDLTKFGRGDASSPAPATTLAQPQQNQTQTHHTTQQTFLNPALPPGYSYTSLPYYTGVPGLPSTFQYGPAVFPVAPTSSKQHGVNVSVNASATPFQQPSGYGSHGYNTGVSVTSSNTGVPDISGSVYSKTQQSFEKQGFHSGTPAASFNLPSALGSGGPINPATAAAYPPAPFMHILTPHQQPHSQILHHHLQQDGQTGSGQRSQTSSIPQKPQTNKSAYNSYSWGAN
inactive: alvocidib 0.019 | Tubastatin A 0.008 | [1] 0.007 | defactinib 0.016 | [2] 0.038 | encorafenib 0.041 | [3] -0.002 | alisertib 0.027 | [4] 0.022 | gefitinib -0.031

TPM3 isoform 2 (UniProt P06753)
inactive: alvocidib 0.03 | Tubastatin A 0.033 | [1] -0.012 | defactinib 0 | [2] -0.144 | encorafenib 0 | [3] -0.071 | alisertib 0 | [4] -0.024 | gefitinib 0.059

TBC1D2B (UniProt Q9UPU7)
Chain of UniProt Q9UPU7 (Q9UPU7 whole entry, looked up): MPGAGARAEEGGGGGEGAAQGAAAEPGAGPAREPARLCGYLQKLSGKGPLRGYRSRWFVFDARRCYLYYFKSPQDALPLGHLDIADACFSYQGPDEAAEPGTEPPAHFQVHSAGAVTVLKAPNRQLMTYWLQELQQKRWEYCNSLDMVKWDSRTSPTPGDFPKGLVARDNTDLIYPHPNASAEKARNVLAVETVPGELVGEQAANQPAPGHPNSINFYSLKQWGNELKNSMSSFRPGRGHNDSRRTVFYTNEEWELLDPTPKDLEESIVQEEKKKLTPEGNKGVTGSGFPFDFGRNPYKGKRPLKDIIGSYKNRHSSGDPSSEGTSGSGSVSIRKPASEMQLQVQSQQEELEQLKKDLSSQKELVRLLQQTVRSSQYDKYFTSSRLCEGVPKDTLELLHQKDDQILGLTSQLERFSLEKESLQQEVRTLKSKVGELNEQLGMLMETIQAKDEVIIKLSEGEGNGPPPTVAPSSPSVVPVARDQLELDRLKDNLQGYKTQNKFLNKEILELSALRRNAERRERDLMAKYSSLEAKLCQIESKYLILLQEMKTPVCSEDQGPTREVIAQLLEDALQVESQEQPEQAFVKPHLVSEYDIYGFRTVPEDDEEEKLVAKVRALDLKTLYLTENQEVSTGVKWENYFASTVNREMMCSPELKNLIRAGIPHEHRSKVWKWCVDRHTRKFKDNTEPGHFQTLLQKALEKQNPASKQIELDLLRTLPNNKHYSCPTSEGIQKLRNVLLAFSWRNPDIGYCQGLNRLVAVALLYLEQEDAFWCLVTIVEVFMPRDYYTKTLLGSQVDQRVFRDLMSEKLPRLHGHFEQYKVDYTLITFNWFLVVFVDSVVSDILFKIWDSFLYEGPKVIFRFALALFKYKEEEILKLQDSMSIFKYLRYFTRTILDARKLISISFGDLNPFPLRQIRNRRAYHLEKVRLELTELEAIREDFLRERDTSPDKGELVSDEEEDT
inactive: alvocidib -0.023 | Tubastatin A -0.157 | [1] 0.038 | defactinib 0.04 | [2] -0.047 | encorafenib 0.03 | [3] 0.063 | alisertib 0.011 | [4] 0.103 | gefitinib -0.001

UGDH (UniProt O60701)
inactive: alvocidib 0.023 | Tubastatin A -0.151 | [1] 0.015 | defactinib 0.071 | [2] -0.132 | encorafenib 0.047 | [3] 0.037 | alisertib -0.025 | [4] -0.004 | gefitinib -0.042

TUBA3C (UniProt P0DPH7)
inactive: alvocidib -0.012 | Tubastatin A -0.15 | [1] 0.01 | defactinib -0.013 | [2] -0.018 | encorafenib -0.037 | [3] 0.042 | alisertib -0.023 | [4] -0.035 | gefitinib -0.005

TUBA1C (UniProt Q9BQE3)
Chain of UniProt Q9BQE3 (Q9BQE3 whole entry, looked up): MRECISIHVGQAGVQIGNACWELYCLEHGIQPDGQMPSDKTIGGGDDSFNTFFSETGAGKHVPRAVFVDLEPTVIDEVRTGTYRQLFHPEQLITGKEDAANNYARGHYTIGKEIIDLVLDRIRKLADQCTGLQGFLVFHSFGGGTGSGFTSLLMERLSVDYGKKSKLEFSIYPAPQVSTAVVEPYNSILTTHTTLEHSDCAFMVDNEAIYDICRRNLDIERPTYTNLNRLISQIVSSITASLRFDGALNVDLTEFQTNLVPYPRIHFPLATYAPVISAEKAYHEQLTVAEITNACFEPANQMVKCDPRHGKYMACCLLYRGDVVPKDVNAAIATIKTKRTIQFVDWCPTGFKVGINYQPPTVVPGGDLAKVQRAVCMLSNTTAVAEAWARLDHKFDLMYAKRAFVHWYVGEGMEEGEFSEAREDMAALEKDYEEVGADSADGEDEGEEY
inactive: alvocidib 0 | Tubastatin A -0.001 | [1] 0.011 | defactinib 0.009 | [2] 0.06 | encorafenib -0.002 | [3] 0.023 | alisertib -0.012 | [4] 0.001 | gefitinib -0.042

TMEM177 (UniProt Q53S58)
inactive: alvocidib 0.042 | Tubastatin A 0.05 | [1] 0.075 | defactinib -0.009 | encorafenib 0.019 | [3] 0.153 | [4] 0.002

TPM1 isoform 4 (UniProt P09493)
inactive: alvocidib 0.017 | Tubastatin A 0.073 | [1] -0.013 | defactinib -0.031 | [2] -0.12 | encorafenib 0.02 | [3] -0.088 | alisertib 0.035 | [4] -0.012 | gefitinib 0.008

UBXN10 (UniProt Q96LJ8)
inactive: alvocidib -0.036 | Tubastatin A -0.02 | [1] 0.051 | defactinib 0.026 | [2] 0.019 | encorafenib 0.045 | [3] -0.116 | [4] -0.006

UBE2H (UniProt P62256)
Chain of UniProt P62256 (P62256 whole entry, looked up): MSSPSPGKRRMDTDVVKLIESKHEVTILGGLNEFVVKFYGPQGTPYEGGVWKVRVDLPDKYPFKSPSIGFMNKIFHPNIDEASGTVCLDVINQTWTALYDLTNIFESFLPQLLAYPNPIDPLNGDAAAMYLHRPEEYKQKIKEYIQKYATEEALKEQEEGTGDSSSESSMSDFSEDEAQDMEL
inactive: alvocidib 0.11 | Tubastatin A 0.076 | [1] -0.03 | defactinib 0.025 | [2] -0.061 | encorafenib 0.001 | [3] -0.01 | alisertib 0.004 | [4] -0.029 | gefitinib 0.044

TJP1 isoform 2 (UniProt Q07157)
inactive: alvocidib -0.011 | Tubastatin A 0.047 | [1] -0.02 | defactinib -0.018 | [2] 0.043 | encorafenib -0.013 | [3] 0.011 | alisertib -0.007 | [4] 0.007 | gefitinib -0.017

UBL5 (UniProt Q9BZL1)
inactive: alvocidib -0.117 | Tubastatin A 0.023 | [1] -0.048 | defactinib 0.041 | [2] -0.045 | encorafenib -0.012 | [3] -0.06 | alisertib 0.039 | gefitinib -0.141

TUBB6 (UniProt K7ES63)
inactive: alvocidib -0.11 | Tubastatin A -0.021 | [1] 0.111 | defactinib -0.018 | encorafenib 0.024 | [3] 0.125 | alisertib 0.055 | [4] -0.051 | gefitinib 0.165

TUBAL3 (UniProt A6NHL2)
Chain of UniProt A6NHL2 (A6NHL2 whole entry, looked up): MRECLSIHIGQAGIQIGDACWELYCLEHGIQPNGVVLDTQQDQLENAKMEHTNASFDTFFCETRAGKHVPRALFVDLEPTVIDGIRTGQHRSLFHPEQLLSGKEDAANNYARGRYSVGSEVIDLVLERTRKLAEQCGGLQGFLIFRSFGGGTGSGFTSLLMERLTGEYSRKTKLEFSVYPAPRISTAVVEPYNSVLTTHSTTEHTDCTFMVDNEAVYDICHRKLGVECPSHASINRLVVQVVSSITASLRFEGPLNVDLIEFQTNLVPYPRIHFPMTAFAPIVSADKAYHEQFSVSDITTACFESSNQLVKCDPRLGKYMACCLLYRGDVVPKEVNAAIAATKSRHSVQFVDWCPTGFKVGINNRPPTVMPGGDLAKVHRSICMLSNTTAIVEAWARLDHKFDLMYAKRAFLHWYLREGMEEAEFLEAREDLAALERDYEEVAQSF
inactive: alvocidib -0.276 | Tubastatin A 0.109 | [1] -0.179 | defactinib -0.093 | [2] 0.039 | encorafenib 0.03 | [3] 0.032 | alisertib 0.135 | [4] 0.088 | gefitinib -0.057

TBC1D20 isoform 3 (UniProt Q96BZ9)
Chain of UniProt Q96BZ9 (Q96BZ9 whole entry, looked up): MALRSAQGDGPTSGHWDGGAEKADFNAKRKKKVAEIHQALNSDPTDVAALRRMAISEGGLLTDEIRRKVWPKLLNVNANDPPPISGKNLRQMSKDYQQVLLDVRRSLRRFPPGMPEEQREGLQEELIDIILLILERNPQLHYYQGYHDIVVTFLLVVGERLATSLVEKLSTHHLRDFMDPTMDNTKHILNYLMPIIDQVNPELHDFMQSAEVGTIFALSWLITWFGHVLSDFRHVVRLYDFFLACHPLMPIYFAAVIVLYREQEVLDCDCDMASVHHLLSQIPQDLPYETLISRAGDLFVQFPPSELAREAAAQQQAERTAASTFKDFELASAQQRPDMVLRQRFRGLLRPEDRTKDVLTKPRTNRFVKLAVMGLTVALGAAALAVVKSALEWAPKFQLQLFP
inactive: alvocidib -0.011 | Tubastatin A -0.131 | [1] -0.017 | defactinib 0.166 | [2] 0.109 | encorafenib 0.037 | [3] -0.047 | [4] -0.021

UBL4A (UniProt P11441)
inactive: alvocidib 0.016 | Tubastatin A -0.039 | [1] -0.015 | defactinib 0.006 | [2] -0.008 | encorafenib 0.046 | [3] -0.043 | alisertib 0.018 | [4] -0.059 | gefitinib -0.033

TPST2 (UniProt O60704)
inactive: alvocidib -0.107 | Tubastatin A 0.059 | [1] 0.041 | defactinib -0.038 | [2] -0.02 | encorafenib 0.03 | [3] -0.049 | alisertib 0.478 | [4] 0.025 | gefitinib 0.072

UCHL5 (UniProt Q5LJA9)
inactive: alvocidib 0.049 | Tubastatin A -0.153 | [1] 0.005 | defactinib 0.015 | [2] -0.156 | encorafenib 0.007 | [3] 0.091 | [4] -0.011

TMEM97 (UniProt Q5BJF2)
inactive: alvocidib -0.081 | Tubastatin A 0.114 | [1] -0.016 | defactinib -0.021 | [2] 0.091 | encorafenib -0.008 | [3] -0.042 | alisertib -0.026 | [4] 0.014 | gefitinib -0.017

TMEM167B (UniProt Q9NRX6)
Chain of UniProt Q9NRX6 (Q9NRX6 whole entry, looked up): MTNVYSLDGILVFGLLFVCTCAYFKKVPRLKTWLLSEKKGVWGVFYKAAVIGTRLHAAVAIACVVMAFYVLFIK
inactive: alvocidib -0.167 | Tubastatin A -0.028 | [1] 0.06 | defactinib 0.015 | encorafenib 0.026 | [3] -0.022 | alisertib 0.012 | [4] 0.032 | gefitinib 0.032

TUBB4A (UniProt M0QYM7)
inactive: alvocidib -0.158 | Tubastatin A -0.007 | [1] -0.109 | defactinib -0.115 | encorafenib 0.009 | [3] 0.053 | alisertib -0.025 | [4] 0.042 | gefitinib -0.076

TRA2A (UniProt Q13595)
inactive: alvocidib -0.007 | Tubastatin A -0.079 | [1] -0.033 | defactinib 0.171 | [2] 0.031 | encorafenib -0.017 | [3] 0.068 | alisertib -0.188 | [4] 0.017 | gefitinib 0.118
